MITF inh: inhibitors of human MITF; O75030; inhibition, % at 2.6 µM; AID 1259374; AlphaScreen MITF homodimerization, bead proximity signal; actives 0.91% (n = 650,000); in the data active = inhibition above about 50%;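 note: 0% = vehicle wells with protein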
Target sequence (O75030 whole entry, looked up): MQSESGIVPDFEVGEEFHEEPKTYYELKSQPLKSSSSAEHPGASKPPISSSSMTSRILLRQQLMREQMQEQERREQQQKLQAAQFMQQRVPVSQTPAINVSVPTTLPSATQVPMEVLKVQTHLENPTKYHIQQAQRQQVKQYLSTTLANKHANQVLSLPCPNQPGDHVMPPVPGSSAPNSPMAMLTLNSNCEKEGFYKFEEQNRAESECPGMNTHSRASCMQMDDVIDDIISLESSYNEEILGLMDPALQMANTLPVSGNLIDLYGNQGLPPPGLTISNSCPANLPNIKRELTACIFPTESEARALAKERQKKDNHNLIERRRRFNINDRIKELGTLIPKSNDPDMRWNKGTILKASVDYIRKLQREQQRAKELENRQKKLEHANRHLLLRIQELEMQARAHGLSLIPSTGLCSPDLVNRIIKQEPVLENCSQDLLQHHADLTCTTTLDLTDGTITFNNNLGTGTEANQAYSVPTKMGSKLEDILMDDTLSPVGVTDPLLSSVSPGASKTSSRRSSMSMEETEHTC
TEAD-YAP block: TEAD-YAP interaction inhibition; actives 1.4% (n = 640,000); inhibition, % at 9.12 µM; HEK-TIYL cells, TEAD-Gal4/YAP UAS-luciferase luminescence; in the data active = inhibition above about 32%;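 note: 0% = median of test compound wells and 100% = reference inhibitor wells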
GPR151 activ: human GPR151 activation. activation, % at 11.2 µM. PathHunter beta-arrestin GPR151 cells, luminescence. Q8TDV0. actives 1% (n = 650,000). AID 1508602; in the data active = activation above about 4.9%;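 note: 0% = median of compound wells and 100% = cells with positive control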
FBW7 act: activators of human E3 ligase FBW7; Q969H0; AlphaScreen FBW7–phospho-cyclin E peptide binding, activator screen; normalized activity (activation), % at 26.1 µM; actives 0.13% (n = 650,000); AID 1259310; in the data active = normalized activity above about 1.9%;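 note: purified mutant Fbw7 with reduced substrate affinity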
Starred values were filed as active, the others as inactive. This is a sample that favours compounds with a hit; in the whole collection about 3.5% have one here.

SMILES | MITF inh | TEAD-YAP block | GPR151 activ | FBW7 act
CC(=O)Nc1ccc(Nc2nc(C)c([N+](=O)[O-])c(Nc3ccccc3)n2)cc1 | 6 | 29 | 3 | 0
COc1cnc(Nc2ccc(N3CCOCC3)cc2)nc1Nc1ccccc1C(N)=O | 7 | 55* | 0 | 0
c1ccc(-n2cnc3c(NC4CC4)nc(Nc4cccnc4)nc32)cc1 | 5 | 42* | -2 | 0
CCOC(=O)C(C)N1C(=O)S/C(=C/c2cc(C)n(-c3ccccn3)c2C)C1=O (stereo unspecified) | 5 | -21 | -1 | 0
Cc1cc(C(=O)Nc2c(C)nn(Cc3c(Cl)cccc3Cl)c2C)no1 | 0 | 33* | 0 | 0
CCCNc1nc(Nc2ccc(C)cc2)nc(OCC)n1 | 7 | -5 | 3 | 0
CNC(=O)c1ccccc1Nc1cc(Nc2ccc(N3CCN(C)CC3)cc2OC)ncc1C(F)(F)F | 0 | 85* | -1 | 0
O=C1c2ccccc2-c2onc3c(Br)cc(Sc4ccccc4)c1c23 | -20 | 2 | -1 | 0
COc1ccc(N2CCN(C(=O)c3ccc(CS(=O)c4ccccc4)o3)CC2)cc1 (stereo unspecified) | 8 | 46* | 0 | 0
Cc1cc2c(NCC3CCCO3)ncnc2s1 (stereo unspecified) | 8 | 14 | 0 | 0
CC(C)(C)NC(=O)CSc1nc(-c2ccccc2)cs1 | -19 | 62* | 2 | 0
COc1ccc(C2Nc3ccccc3NC3=C2C(=O)CC(c2ccccc2Cl)C3)c(OC)c1 (stereo unspecified) | -2 | -6 | 1 | 0
Fc1ccc(-c2cn3cc(Cl)ccc3n2)cc1 | 14 | 37* | -8 | 0
CCOC(=O)CNS(=O)(=O)c1cc(-c2nnc(Nc3ccc(Cl)c(Cl)c3)c3ccccc23)ccc1C | 6 | 1 | 0 | 2.2*
COc1ccc(C2=NN(C(=O)c3cc(OC)c(OC)c(OC)c3)C(c3ccc(C)cc3)C2)cc1OC (stereo unspecified) | 3 | 46* | -1 | 0
CCc1ccc(C2C(C#N)=C(N)Oc3c2c(C)nn3-c2ccc(C)cc2)cc1 (stereo unspecified) | 10 | 12 | 0 | 0
O=C(/C=C/Nc1ccccc1F)c1ccccc1 | 12 | 61* | -5 | 0
Oc1c(CN2CCC(Cc3ccccc3)CC2)cc(Cl)c2cccnc12 | 60* | 60* | 0 | 0
O=C1OC(/C=C/c2cccc(Cl)c2Cl)=NC/1=C\c1ccc(Cl)cc1 | 2 | -16 | 0 | 0
CCCCCCCc1c2c(C)c(C(=O)OCC)nc-2cc2n1C(C)C(C)=C2C (stereo unspecified) | 3 | 29 | 1 | 0
O=c1cnnc(N/N=C/c2ccccc2O)[nH]1 | 108* | -3 | 0 | -1
CS(=O)(=O)C1=NN2C(=N)/C(=C\c3ccc(Br)o3)C(=O)N=C2S1 | 79* | -10 | 3 | 0
O=C(NCCCn1ccnc1)C(=O)NCC1OCCN1S(=O)(=O)c1ccccc1 (stereo unspecified) | 49 | -2 | 0 | 0
CCOC(=O)c1[nH]c(C)c(C(=O)Nc2cc(Cl)ccc2C)c1C | -10 | 47* | 0 | 0
O=C1NC(c2cc3c(cc2Cl)OCO3)Nc2ccccc21 (stereo unspecified) | 7 | 51* | 0 | 1
SMILES | MITF inh | TEAD-YAP block | GPR151 activ | FBW7 act
O=c1[nH]c(C2CC2)nc2cc(-c3cnn(-c4ccc(Cl)cc4)c3)ccc12 | 10 | 60* | 0 | 1
CC(=O)Nc1ccc2c(c1)nc(CN1CCN(C(C)=O)CC1)n2C | -24 | -5 | -1 | 0
Cc1occc1C(=O)N/N=C/c1c(O)ccc2ccccc12 | -9 | 47* | 0 | -1
CCN1C(=O)NC(=O)/C(=C\c2cc(C)n(-c3ccc(O)cc3)c2C)C1=O | 9 | -3 | 1 | -1
CCn1nnc2c(NCc3ccc4[nH]c(C)cc4c3)ncnc21 | 17 | 65* | 3 | 0
O=C(Nc1sc2c(c1C(=O)O)CCCCC2)c1cccs1 | 0 | 42* | -8 | 0
CC(=O)c1c(C)[nH]c(C(=O)N2CCN(c3cc(Cl)ccc3C)CC2)c1C | 8 | -2 | -1 | 0
O=C1CC(C(=O)N2CCC(=O)N(Cc3ccccc3C(F)(F)F)CC2)c2ccccc21 (stereo unspecified) | -10 | -9 | -1 | 0
O=C(/C=C/c1ccccc1[N+](=O)[O-])N1CCc2ccccc21 | -2 | 44* | -1 | 0
CCOc1ccc(C2CC(=O)n3nc(-c4cccc(C)c4)nc3S2)cc1 (stereo unspecified) | 12 | -13 | -1 | 0
Cc1ccc2nc(-c3cccc(N)c3)[nH]c2c1 | 0 | 60* | -8 | 0
Cc1cc(C)c(NC(=O)c2cnn3ccccc23)c(C)c1 | 17 | -15 | 0 | 0
COc1ccc2sc(C)[n+](CCC(C)S(=O)(=O)O)c2c1 (stereo unspecified) | -1 | 10 | 0 | 0
CCOc1ccc(CCNC(=O)c2cc([N+](=O)[O-])ccc2Cl)cc1OCC | 16 | 39* | 0 | 1
COc1cc(CNC(=O)c2c(C(F)(F)F)nc3c(OC)cccn23)cc(OC)c1OC | 11 | 0 | -1 | 1.9*
C=COCCCNC(=O)C1CCCN(c2nc3ccccc3n2CC)C1 (stereo unspecified) | -5 | 3 | 2 | 0
CCOC(=O)CNC1CC(=O)N(c2ccc(Cl)cc2)C1=O (stereo unspecified) | -1 | 6 | 1 | 0
COc1ccc(C(=O)Nc2nc3ccc4sc(C)nc4c3s2)c(OC)c1 | 17 | 48* | 0 | 1
CCOC(=O)C1=C(C)N=C2SCC(=O)N2C1c1ccc(OC)c2ccccc12 (stereo unspecified) | 2 | 7 | 2 | 0
COc1ccc2c(c1)C(=NN=C(N)N)c1cc(OC)ccc1-2 | -11 | 59* | 0 | 0
CCN1CCN(C(=O)CCc2nnc(Cc3cccc(C)c3)o2)[C@@H](C)C1=O | 9 | -11 | 0 | 0
CCOC(=O)c1c(C)[nH]c(C(=O)N/N=C\c2ccc(Br)cc2)c1C | 3 | 56* | 2 | 0
COc1ccc(C(=O)NC(=S)Nc2cccc(C(C)=O)c2)cc1OC | -15 | -15 | 0 | 0
FC(F)Sc1ccc(NC(=S)NN2CCOCC2)cc1 | 4 | -6 | 1 | 0
Cc1cc(/C=C(\C#N)c2nc3ccccc3[nH]2)c(C)n1-c1ccc(F)cc1 | -5 | 71* | -1 | 0
COc1cccc(C2N(c3ccc(C)cc3)N=C(C(C)=O)N2c2cccc(C)c2)c1OCc1ccccc1 (stereo unspecified) | 3 | 68* | 2 | 0
CCSc1nnc(C2CCN(CC(=O)Nc3cccc4ccccc34)CC2)n1C | 1 | 4 | -1 | 2.8*
Clc1ccc2nc(-c3ccccc3)cn2c1 | 12 | 77* | -9 | 0
CC(C)C(=O)N1CCC[C@@H](Cn2nc(-c3cccs3)ccc2=O)C1 | -4 | 69* | 1 | 0

Compound activity (PubChem BioAssay)
